A selection: hits, their analogues and other compounds. The true share with any hit is near 1.6%.
KCNQ2 pot – enhances the rat KCNQ2 potassium channel | CHO-K1 KCNQ2, FluxOR thallium flux fluorescence; active compounds read high | 310,000 compounds, 0.54% hits | B-score at 10 µM;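 active = fluorescence ratio B-score at least 3 SD of library B-scores, with initial fluorescence B-score within 3 of them, cut at about 5.3 in these data; same plate scores as AID 2156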;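 note: B-score of peak minus minimum over baseline fluorescence ratio after K+ and Tl+ stimulus; positive B-score means potentiation of KCNQ2 with more thallium influx and brighter signal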
KCNQ2 inh – blocks the rat KCNQ2 potassium channel; B-score at 10 µM; 310,000 compounds, 1.1% hits; AID 2156; CHO-K1 KCNQ2, FluxOR thallium flux, 20 min; active compounds read low;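 active = fluorescence ratio B-score at most minus 3 library SDs, with starting brightness B-score within 2 library SDs, cut at about -5.5 in these data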
Kir21 conf inh – confirmation of mouse Kir2.1 potassium channel inhibitors. shares compounds with KCNQ2 pot. Kir2.1-expressing cells, FluxOR thallium flux fluorescence; active compounds read low. Tl flux remaining, % of negative control (active compounds read low), % at 10 µM. 2,300 compounds, 41% hits. AID 2032;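 active = Primary-screen hit whose thallium flux fell at least 3 control SD below untreated wells in both duplicates, with normal baseline fluorescence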;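 note: 0% = blank wells without stimulus and 100% = stimulated no-compound controls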
Target sequence (P35561 whole entry, looked up): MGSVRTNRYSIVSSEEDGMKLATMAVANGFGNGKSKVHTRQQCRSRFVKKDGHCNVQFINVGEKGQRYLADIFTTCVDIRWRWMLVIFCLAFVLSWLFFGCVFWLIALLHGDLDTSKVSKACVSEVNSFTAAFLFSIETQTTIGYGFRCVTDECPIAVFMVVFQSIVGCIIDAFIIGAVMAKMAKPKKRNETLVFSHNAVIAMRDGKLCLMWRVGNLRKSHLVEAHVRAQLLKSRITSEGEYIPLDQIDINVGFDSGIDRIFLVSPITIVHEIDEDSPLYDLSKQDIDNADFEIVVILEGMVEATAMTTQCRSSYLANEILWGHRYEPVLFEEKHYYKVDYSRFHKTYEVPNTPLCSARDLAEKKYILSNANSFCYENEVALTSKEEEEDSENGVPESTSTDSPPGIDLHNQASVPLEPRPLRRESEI
HEK293 Tl flux – parental HEK293 activity in Kir2.1 inhibitor counter-screen; shares compounds with KCNQ2 pot; parental HEK293 cells, FluxOR thallium flux fluorescence; 0% = unstimulated blank wells; FluxOR signal as % of negative control (100 = no effect), % at 10 µM; 2,300 compounds, 19% hits; AID 2105;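 active = dye signal at least 3 control SD above or below untreated wells in both duplicates, raw fluorescence within 3, either direction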;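 note: percent is based on the flux ratio of peak minus minimum fluorescence over baseline F0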
CHO-K1 Tl ctr – alters thallium flux in parental CHO-K1 cells, KCNQ2 counter-screen; 1,200 compounds, 43% hits; activity increase over 3SD of controls, % at 10 µM; AID 2282; FluxOR thallium flux fluorescence; zero = vehicle mean+3SD, 100% = vehicle-minus-blank window; shares compounds with KCNQ2 pot;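 active = signal rise of at least 3 SD above the untreated control mean, in both duplicate wells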;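 note: counter screen of KCNQ2 potentiator hits so any rise reflects channel-independent effects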
KCNQ1 sel pot – human KCNQ1 counter-target activity of KCNQ2 potentiators | 1,200 compounds, 28% hits | shares compounds with KCNQ2 pot | activation over 3SD threshold, % at 10 µM | AID 2283 | CHO KCNQ1 stable, FluxOR thallium flux fluorescence; beyond 3SD, as % of vehicle-control signal;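 active = fluorescence ratio rise of at least 3 SD of vehicle wells above their mean, in both replicate wells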;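 note: 0% = vehicle mean plus 3 SD and 100% = vehicle minus unstimulated blank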
KCNQ2 pot conf – rat KCNQ2 channel potentiator confirmation | shares compounds with KCNQ2 pot | CHO-KCNQ2 cells, FluxOR thallium flux fluorescence | potentiation, less the hit threshold, % at 10 µM | 1,200 compounds, 68% hits | AID 2287;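 active = fluorescence ratio rising 3 SD or more over the vehicle control mean in both replicates, plus primary screen hit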;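 note: peak minus minimum thallium fluorescence divided by baseline after K/Tl stimulus; 0% = vehicle mean plus 3 SD and 100% = vehicle minus unstimulated blank difference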
Kir2-1 sel – tests whether KCNQ2 potentiators also affect mouse Kir2.1; shares compounds with KCNQ2 pot; HEK293 Kir2.1, FluxOR thallium flux fluorescence; activity over 3SD threshold, % at 10 µM; 1,200 compounds, 2% hits;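 active = fluorescence ratio rise of at least 3 SD above the vehicle-control mean, seen in both replicates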;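 note: 0% = vehicle mean plus 3 SD and 100% = vehicle minus no-stimulus blank window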
KCNQ2 W236L MoA – KCNQ2 potentiators acting on retigabine-insensitive rat KCNQ2 W236L mutant | shares compounds with KCNQ2 pot | CHO KCNQ2-W236L, automated patch clamp current | current increase over 3SD of negative controls (%), active compounds read high, % at 25 µM | 940 compounds, 10% hits | AID 2558;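 active = current increase at least 3 SD of the untreated controls above them in both duplicate recordings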
Active calls of the source: *; i = inactive; / = no result shown.

SMILES | KCNQ2 pot | KCNQ2 inh | Kir21 conf inh | HEK293 Tl flux | others
CCOc1ccc(C(=O)OCC(=O)Nc2ccc(SC(F)F)cc2)cc1OCC | 0.1 | i | / | /
Cc1ccc(NC(=O)NCCSc2ccc(C)cc2)cc1 | 5.5* | i | i | i | CHO-K1 Tl ctr=-4;KCNQ1 sel pot=48*;KCNQ2 pot conf=-4;Kir2-1 sel=-26
Cc1ccc(NC(=O)COC(=O)C2CC(=O)N(Cc3ccccc3)C2)cc1S(=O)(=O)N(C)C (stereo not given) | / | i | / | /
O=C1NC(=S)SC1=C1CCCCCC1 | 23* | i | i | 357%* | CHO-K1 Tl ctr=40*;KCNQ1 sel pot=7.2*;KCNQ2 pot conf=57*;Kir2-1 sel=-26;KCNQ2 W236L MoA=i
O=C(NCc1ccco1)c1ccc(C(F)(F)F)cc1 | 1 | i | / | /
Cc1cc(C)c(S(=O)(=O)N2CCc3ccccc32)c(C)c1 | / | i | / | /
c1ccc(Nc2nc(NCc3ccco3)c3ccccc3n2)cc1 | / | i | / | /
COc1ccc(CC(=O)Nc2ccc3c(c2)CCC3)cc1 | 1.7 | i | / | /
COc1cccc(C(=O)N(c2ccccc2)C2C=CS(=O)(=O)C2)c1 (stereo not given) | 2.2 | i | / | /
O=C1c2ccsc2SCCN1Cc1c(F)cccc1Cl | / | i | / | /
CC(C)(C)n1nc2c(c1NC(=O)Cc1ccc(F)cc1)CSC2 | 14* | i | i | i | CHO-K1 Tl ctr=1.6*;KCNQ1 sel pot=-16;KCNQ2 pot conf=84*;Kir2-1 sel=-45;KCNQ2 W236L MoA=i
CC1Oc2cc3oc4c(O)c(O)ccc4c(=O)c3c(O)c2C1(C)C (stereo not given) | 5.4* | i | i | i | CHO-K1 Tl ctr=-2;KCNQ1 sel pot=-12;KCNQ2 pot conf=-14;Kir2-1 sel=-18
O=C(c1cccnc1)N1N=C(C2CC2)CC1(O)C(F)(F)F (stereo not given) | 1.6 | i | / | /
Cc1occc1C(=O)Nc1cccc2ccccc12 | 11* | i | i | i | CHO-K1 Tl ctr=11*;KCNQ1 sel pot=-16;KCNQ2 pot conf=56*;Kir2-1 sel=-38;KCNQ2 W236L MoA=i
CCCCN(C)C(=O)c1nc2ccccn2c1CN1CCC[C@H]1CO | 0.97 | i | / | /
OC(CNCc1ccccc1)(c1ccccc1)c1ccccc1 | / | i | / | /
S=c1nc(C2CCCCC2)[nH]c2ccccc12 | / | i | / | /
O=C(NC1CC1)C1=C[C@H](c2csc3ccccc23)C[C@H](OCc2ccc(CO)cc2)O1 | / | i | / | /
COC(=O)c1cccc(CSc2nnc(-c3ccco3)n2-c2ccccc2)c1 | / | i | 58%* | 68%*
O=C1CSC(c2ccc(Cl)cc2)N1C1CCCCC1 (stereo not given) | / | i | 64%* | i
COC(=O)c1sccc1NC(=O)C1CC2CCC1C2 (stereo not given) | 1.1 | i | / | /
CCOc1ccccc1NC(=O)CSc1nnc(CCC(=O)Nc2ccccc2F)n1C | / | i | / | /
CN(C)CCN(C(=O)c1ccc2c(c1)OCCO2)c1nc2ccc(Cl)cc2s1 | 0.29 | i | / | /
Cc1cccc(C)c1OCC(O)CN1CCC(CN2C(=O)c3cccc4cccc(c34)C2=O)CC1 (stereo not given) | 5.7* | i | i | i | CHO-K1 Tl ctr=50*;KCNQ1 sel pot=-16;KCNQ2 pot conf=-22;Kir2-1 sel=-27
C=CCn1c(=S)[nH]c2sc3c(c2c1=O)CCCC3 | 11* | i | i | 298%* | CHO-K1 Tl ctr=-4;KCNQ1 sel pot=-25;KCNQ2 pot conf=63*;Kir2-1 sel=-25;KCNQ2 W236L MoA=i
SMILES | KCNQ2 pot | KCNQ2 inh | Kir21 conf inh | HEK293 Tl flux | others
Cc1cc(NC(=O)c2cccnc2)ccc1Br | 2.1 | i | / | /
CCC(=O)c1cn(CC(=O)Nc2cccc(OC)c2)c2ccccc12 | / | i | / | /
CCC(C)(C)C1CCc2c(sc(NC(=O)c3ccccc3C(=O)O)c2C#N)C1 (stereo not given) | 8.3* | i | i | 151%* | CHO-K1 Tl ctr=0;KCNQ1 sel pot=-21;KCNQ2 pot conf=16*;Kir2-1 sel=-19;KCNQ2 W236L MoA=i
Cc1ccc(S(=O)(=O)Nc2cccc3ncccc23)cc1 | / | i | / | /
CN(CC(=O)Nc1ccc(F)cc1Cl)Cc1cccs1 | / | i | / | /
O=C1NC(Cc2c[nH]c3ccccc23)C(=O)N1Cc1ccccc1 (stereo not given) | / | i | / | /
CCN(C(=O)CSc1ncnc2sc(C)c(C)c12)C1CCS(=O)(=O)C1 (stereo not given) | / | i | / | /
COc1cc(/C=N/NC2=NS(=O)(=O)c3ccccc32)cc(OC)c1OC | 1.1 | i | / | /
COc1cccc(CN(C)C(=O)c2cc(COc3c(F)cccc3F)on2)c1 | / | i | / | /
O=C(Nc1cccc(N=Cc2cc(Br)cc(Br)c2O)c1)c1ccco1 | 9.3* | i | i | i | CHO-K1 Tl ctr=56*;KCNQ1 sel pot=49*;KCNQ2 pot conf=15*;Kir2-1 sel=-36;KCNQ2 W236L MoA=i
CC(C)Cc1nc(SCC(=O)N2CCCC2)c2c(=O)n(C)c(=O)n(C)c2n1 | 6.5* | i | i | i | CHO-K1 Tl ctr=33*;KCNQ1 sel pot=-10;KCNQ2 pot conf=19*;Kir2-1 sel=-9;KCNQ2 W236L MoA=i
Clc1ccccc1OCCCn1ccnc1 | 1.1 | i | / | /
CC(OCC(O)CN(C)Cc1nc2ccccc2c(=O)[nH]1)c1ccc(Cl)cc1 (stereo not given) | / | i | / | /
CN(CC(O)COc1ccc(OCC(O)CN(C)C2CCCCC2)cc1)C1CCCCC1 (stereo not given) | 0.08 | i | / | /
O=c1cc(CN2CCc3ccccc3C2)nc2sccn12 | / | i | / | /
Nc1ccccc1SSc1ccccc1N | / | i | / | /
CC1CN(c2ccccc2)NC1=O (stereo not given) | / | i | / | /
O=C(NC1CCCc2ccccc21)c1cccc(Br)c1 (stereo not given) | / | i | / | /
CCOc1ccc(NC(=O)C(CC)n2nc(C)c3c(C)n(-c4ccccc4)nc3c2=O)cc1 (stereo not given) | 0.41 | i | / | /
CC(NC(=O)c1ccc(Br)cc1)c1ccc2c(c1)CCCC2 (stereo not given) | 7.6* | i | i | i | CHO-K1 Tl ctr=43*;KCNQ1 sel pot=-2;KCNQ2 pot conf=40*;Kir2-1 sel=-29;KCNQ2 W236L MoA=i
Cc1ccc(CN2CC(C(=O)N3CCN(S(=O)(=O)c4cccc(F)c4)CC3)CC2=O)cc1 (stereo not given) | / | i | / | /
COc1ccc(/C=C2/SC(=O)NC2=O)cc1 | / | i | / | /
O=c1n(-c2ccc(Br)cc2)cnn1-c1ncccc1[N+](=O)[O-] | / | i | / | /
Cc1c(Cc2ccccc2)c(=O)oc2c(CN(C)C)c(O)c(Cl)cc12 | 0.93 | i | / | /
O=C(NCCC1CCCCN1S(=O)(=O)c1ccccc1)C(=O)NCc1ccccn1 (stereo not given) | / | i | / | /
CC(=O)Nc1ccc(S(=O)(=O)NCCC(=O)NNC(=O)c2ccncc2)cc1 | / | i | / | /
CCc1nc(SCC(N)=O)c2c(=O)n(C)c(=O)n(C)c2n1 | 0.95 | i | / | /
CCN(CC)S(=O)(=O)c1cccc(C(=O)N[C@H](C(=O)NNC(=O)c2ccccc2)C(C)C)c1 | 8* | i | i | i | CHO-K1 Tl ctr=-25;KCNQ1 sel pot=0.2*;KCNQ2 pot conf=-23;Kir2-1 sel=-23
CC1CN(CC(=O)Nc2nc3ccccc3s2)CC(C)O1 (stereo not given) | / | i | / | /

Screening results (PubChem BioAssay)
